Data taken from PubChem BioAssay (NCATS).
Inconclusive results are not listed. Calls of active or inactive are those of the source. The call rests on the fitted dose curve; in most records, active means well fitted inhibition curve with a large enough effect; inconclusive means small, poorly fitted or top-dose-only effect; inactive means flat fitted curve, though single readings scatter.

How the values were obtained:
[1] = target: Glutathione peroxidase 1 (Homo sapiens) (UniProt P07203); assay: Primary qHTS Assay for Inhibitors of Recombinant Selenoprotein Glutathione Peroxidase 1 (GPX1) (AID 1845191); further: nearly all actives have a fitted effect of over 65% in size
Sequence of Glutathione peroxidase 1 (Homo sapiens) (P07203 whole entry, looked up): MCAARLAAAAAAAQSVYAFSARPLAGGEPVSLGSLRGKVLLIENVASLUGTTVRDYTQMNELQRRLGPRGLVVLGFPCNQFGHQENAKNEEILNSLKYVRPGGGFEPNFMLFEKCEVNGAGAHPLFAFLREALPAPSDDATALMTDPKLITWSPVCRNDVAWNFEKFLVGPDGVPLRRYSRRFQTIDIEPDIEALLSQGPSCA
Summary of the method: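 GPX1 10 nM, GR 100 nM, GSH 1 mM, NADPH 0.5 mM, CHP 0.5 mM (final). 30-min cpd preincubation, RT. Ex340/Em450 read t=0, t=15 min.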

[2] = target: Phospholipid hydroperoxide glutathione peroxidase GPX4 (Homo sapiens) (UniProt P36969); assay: Primary qHTS Assay for Inhibitors of Recombinant Selenoprotein Glutathione Peroxidase 4 (GPX4) (AID 1845192); further: nearly all actives have a fitted effect of over 65% in size
Sequence of Phospholipid hydroperoxide glutathione peroxidase GPX4 (Homo sapiens) (P36969 whole entry, looked up): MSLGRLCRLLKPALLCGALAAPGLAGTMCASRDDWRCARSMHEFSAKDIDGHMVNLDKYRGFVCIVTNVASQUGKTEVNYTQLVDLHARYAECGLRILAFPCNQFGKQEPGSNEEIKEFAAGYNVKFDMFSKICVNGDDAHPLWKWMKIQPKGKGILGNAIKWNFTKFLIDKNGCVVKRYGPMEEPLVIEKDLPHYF
Summary of the method: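 qHTS, GR-coupled: GPX4 200 nM + cpd 30 min RT → GSH 1 mM, NADPH 0.5 mM, GR 100 nM → CHP 0.5 mM start; fluor 340/450 at t0 and t15 min; no-enzyme wells as control.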

[3] = target: Luciferin 4-monooxygenase (Photinus pyralis) (UniProt P08659); assay: Primary firefly luciferase (FLuc) qHTS assay for identification of artifact compounds. (AID 1845220); further: nearly all actives have a fitted effect of over 60% in size
Summary of the method: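 Reaction readout was CCD-imaged luminescence, taken 5 min after adding 10 nM purified firefly enzyme to compound-treated wells holding 10 uM luciferin and ATP in pH 7.6 buffer.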

[4] = test system: Nanoluciferase (engineered Oplophorus gracilirostris luciferase); assay: Primary Nanoluciferase (NLuc) qHTS assay for identification of artifact compounds. (AID 1845222);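 further: NLuc secreted into diluted conditioned medium of S16 cells; series mostly up to about 54 µM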
Summary of the method: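 Concentration-response data were obtained by luminescence after 5 min with Nano-Glo substrate at 1:100. The enzyme was diluted S16 NLuc-expressing cell medium, preincubated with compound for 15 min at RT. Curves were fitted with a 4-parameter Hill model.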

Measured: Potency

CC(=O)/C=C/C1(O)C(C)(C)CC(O)CC1(C)O (stereo not given)
inactive: all assays above

CCC1=C(C)C(=O)C(C)CC12C(=O)CCC2C(=O)O (stereo not given)
inactive: all assays above

Cc1nc(-c2cccnc2)sc1C(=O)Nc1ccccc1-c1cn2c(CN3CCOCC3)csc2n1
inactive: all assays above

CC1=C2C(=O)C=C(CO)C2[C@H]2OC(=O)[C@H](C)[C@@H]2[C@@H](OC(=O)Cc2ccc(O)cc2)C1 (stereo not given in full)
inactive: all assays above

C=C(CO)C(=O)O[C@H]1C[C@@]23O[C@@H]2CC/C(=C/[C@H]2OC(=O)C(=C)[C@H]12)CO[C@H]3O
inactive: all assays above

CC(=O)c1ccc(O[C@@H]2O[C@H](CO[C@@H]3OC[C@@H](O)[C@H](O)[C@H]3O)[C@@H](O)[C@H](O)[C@H]2O)cc1
inactive: all assays above

COc1ccc(C(=O)CC(=O)O)c2c1C=CC(C)(C)O2
inactive: all assays above

C=C1C[C@@]2(O)O[C@@]3(C[C@H]2C(C)C)[C@@H](C)CC[C@@H]13
inactive: all assays above

CC(C)=CCC/C(C)=C/CO[C@@H]1O[C@H](CO[C@@H]2O[C@@H](CO)[C@H](O)[C@H]2O)[C@@H](O)[C@H](O)[C@H]1O
inactive: all assays above

COc1cccc(OC)c1-c1cc(C(=O)N[C@@H](CC(C)C)C(=O)O)nn1-c1ccnc2cc(Cl)ccc12
inactive: all assays above
